Data as given in the supplement of paper PMC8728848.
The entries come from a sample that favours the strongest signals as a whole.

Legend:
Experiment in all cases: glycan array binding signal (z-score within array); higher = stronger binding
Conditions in all cases: glycan notation: IUPAC condensed, linker removed
[1] = target: 3dGal(b1-3)[Fuc(a1-4)]Glc
In short: (§1)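 Negative Z-scores can be read as non-binding. The Z-score is calculated within each array and then averaged across arrays of one protein sequence at different concentrations or buffers and across linkers. Arrays, 3228 in all, were curated from the Consortium for Functional Glycomics database and kept only where the protein sequence was available.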

[2] = target: Ara(a1-5)Ara(a1-5)Ara(a1-5)Ara(a1-5)Ara(a1-5)Ara(a1-5)Ara
In short: as §1

Fuc(a1-6)GlcNAc = target: Fuc(a1-6)GlcNAc
In short: as §1

[3] = target: Gal(b1-3)GalNAc(b1-4)[Neu5Ac(a2-3)]Gal(b1-4)Glc
In short: as §1

Gal(b1-3)GlcNAc = target: Gal(b1-3)GlcNAc
In short: as §1

[4] = target: Gal(b1-3)GlcNAc(b1-3)[Fuc(a1-3)[Gal(b1-4)]GlcNAc(b1-6)]Gal(b1-4)]GlcNAc(b1-6)[Gal(b1-4)]GlcNAc(b1-3)]Gal(b1-4)Glc
In short: as §1

Gal3S(b1-4)GlcNAc = target: Gal3S(b1-4)GlcNAc
In short: as §1

Glc(a1-2)Glc(a1-2)Glc = target: Glc(a1-2)Glc(a1-2)Glc
In short: as §1

Glc(a1-4)Glc(a1-6)Glc = target: Glc(a1-4)Glc(a1-6)Glc
In short: as §1

Glc(a1-6)Glc(a1-6)Glc = target: Glc(a1-6)Glc(a1-6)Glc
In short: as §1

[5] = target: Glc(b1-3)Glc(b1-3)Glc(b1-3)Glc(b1-3)Glc(b1-3)Glc(b1-3)Glc(b1-3)Glc(b1-3)Glc(b1-3)Glc(b1-3)Glc
In short: as §1

[6] = target: Glc(b1-3)Glc(b1-3)Glc(b1-3)Glc(b1-3)Glc(b1-3)Glc(b1-3)Glc(b1-3)Glc(b1-3)Glc(b1-3)Glc(b1-3)Glc(b1-3)Glc
In short: as §1

[7] = target: Glc(b1-3)Glc(b1-3)Glc(b1-3)Glc(b1-3)Glc(b1-3)Glc(b1-3)Glc(b1-3)Glc(b1-3)Glc(b1-3)Glc(b1-3)Glc(b1-3)Glc(b1-3)Glc
In short: as §1

Glc(b1-3)Glc(b1-4)Glc = target: Glc(b1-3)Glc(b1-4)Glc
In short: as §1

[8] = target: Glc(b1-3)Glc(b1-4)Glc(b1-4)Glc
In short: as §1

[9] = target: Glc(b1-4)Glc(b1-4)Glc(b1-4)Glc(b1-4)Glc(b1-4)Glc(b1-4)Glc(b1-4)Glc(b1-4)Glc(b1-4)Glc(b1-4)Glc
In short: as §1

GlcA(b1-3)Gal = target: GlcA(b1-3)Gal
In short: as §1

[10] = target: GlcA3S(b1-3)Gal(b1-4)GlcNAc(b1-3)Gal(b1-4)Glc
In short: as §1

GlcNAc(b1-3)Gal(b1-4)Glc = target: GlcNAc(b1-3)Gal(b1-4)Glc
In short: as §1

[11] = target: Man(a1-2)Man(a1-2)Man(a1-3)[Man(a1-2)Man(a1-6)[Man(a1-3)]Man(a1-6)]Man(b1-4)GlcNAc(b1-4)GlcNAc
In short: as §1

[12] = target: Man(b1-4)Man(b1-4)Man(b1-4)Man(b1-4)Man
In short: as §1

[13] = target: Neu(a2-3)Gal(b1-4)[Fuc(a1-3)]GlcNAc(b1-3)Gal(b1-4)Glc
In short: as §1

[14] = target: Neu5Ac(a2-3)Gal(b1-3)GalNAc(b1-4)[Neu5Ac(a2-3)]Gal(b1-4)Glc
In short: as §1

[15] = target: Neu5Ac(a2-3)Gal(b1-3)GlcNAc(b1-3)Gal(b1-4)Glc
In short: as §1

[16] = target: Neu5Ac(a2-3)Gal(b1-3)[Neu5Ac(a2-6)]GalNAc
In short: as §1

[17] = target: Neu5Ac(a2-3)Gal(b1-4)GlcNAc6S(b1-3)Gal6S(b1-3)GlcNAc6S
In short: as §1

[18] = target: Neu5Ac(a2-3)Gal(b1-4)[Fuc(a1-3)]GlcNAc(b1-3)Gal
In short: as §1

[19] = target: Neu5Ac(a2-6)Gal(b1-4)GlcNAc(b1-2)Man(a1-3)[Neu5Ac(a2-6)Gal(b1-4)GlcNAc(b1-2)Man(a1-6)]Man(b1-4)GlcNAc(b1-4)GlcNAc
In short: as §1

[20] = target: Neu5Ac(a2-6)Gal(b1-4)GlcNAc(b1-3)[Neu5Ac(a2-6)Gal(b1-4)GlcNAc(b1-6)]Gal(b1-4)Glc
In short: as §1

B1: Dectin-1 (Mus musculus), Q6QLQ4 (protein)
chain: GHNSGRNPEEKDNFLSRNKENHKPTESSLDEKVAPSKASQTTGGFSQPCLPNWIMHGKSCYLFSFSGNSWYGSKRHCSQLGAHLLKIDNSKEFEFIESQTSSHRINAFWIGLSRNQSEGPWFWEDGSAFFPNSFQVRNTAPQESLLHNCVWIHGSEVYNQICNTSSYSICEKEL
glycan array binding signal (z-score) [1]: 0.092 | glycan array binding signal (z-score) [2]: -0.064 | glycan array binding signal (z-score) (Fuc(a1-6)GlcNAc): -0.091 | glycan array binding signal (z-score) [3]: -0.091 | glycan array binding signal (z-score) (Gal(b1-3)GlcNAc): -0.088 | glycan array binding signal (z-score) [4]: 0.102 | glycan array binding signal (z-score) (Gal3S(b1-4)GlcNAc): -0.071 | glycan array binding signal (z-score) (Glc(a1-2)Glc(a1-2)Glc): -0.135 | glycan array binding signal (z-score) (Glc(a1-4)Glc(a1-6)Glc): 0.413 | glycan array binding signal (z-score) (Glc(a1-6)Glc(a1-6)Glc): -0.113 | glycan array binding signal (z-score) [5]: 1.33 | glycan array binding signal (z-score) [6]: 5.34 | glycan array binding signal (z-score) [7]: 13.4 | glycan array binding signal (z-score) (Glc(b1-3)Glc(b1-4)Glc): -0.135 | glycan array binding signal (z-score) [8]: -0.135 | glycan array binding signal (z-score) [9]: 0.216 | glycan array binding signal (z-score) (GlcA(b1-3)Gal): -0.06 | glycan array binding signal (z-score) [10]: -0.078 | glycan array binding signal (z-score) (GlcNAc(b1-3)Gal(b1-4)Glc): -0.029 | glycan array binding signal (z-score) [11]: -0.004 | glycan array binding signal (z-score) [12]: -0.113 | glycan array binding signal (z-score) [13]: -0.091 | glycan array binding signal (z-score) [14]: -0.039 | glycan array binding signal (z-score) [15]: -0.091 | glycan array binding signal (z-score) [16]: -0.069 | glycan array binding signal (z-score) [17]: -0.054 | glycan array binding signal (z-score) [18]: -0.091 | glycan array binding signal (z-score) [19]: -0.091 | glycan array binding signal (z-score) [20]: -0.091
